About 83,000 compounds went through this panel and 20% of them were active in at least one assay; those are over-represented in the sample as a whole.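 Treatment: one concentration, 48 hours, 96-well format. Scoring: percent growth, with anything below 10 considered active.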 Active and inactive are the calls of the source.
Key:
Test in all cases: NCI-60 one-dose screen, 48 h (100 = growth as untreated, 0 = no growth, -100 = all killed)
Settings in all cases: 10 µM unless noted
[1] = system: NCI-H23 lung
[2] = system: NCI-H226 lung
[3] = system: NCI-H322M lung
[4] = system: HOP-62 NSCLC
[5] = system: NCI-H460 lung
[6] = system: HOP-92 NSCLC
[7] = system: NCI-H522 lung
[8] = system: A549/ATCC NSCLC
[9] = system: 786-0 renal
[10] = system: COLO 205 colon
[11] = system: DU-145 prostate
[12] = system: K-562 leukemia
[13] = system: MALME-3M melanoma
[14] = system: MDA-MB-231 breast
[15] = system: RXF 393 renal
[16] = system: SF-268 CNS
[17] = system: SF-295 CNS
[18] = system: SF-539 CNS
[19] = system: UACC-257 melanoma
[20] = system: M14 melanoma

Measured: growth

CCCCOc1nc2c(C)cccc2cc1-c1cc(-c2ccc(Cl)cc2)nc(-c2ccc(Cl)cc2)c1
inactive: [1] 110% | [2] 100% | [3] 97.1% | [4] 103% | [5] 103% | [6] 91.4% | [7] 97.4% | [8] 101% | [9] 102% | [10] 111% | [11] 109% | [12] 91.2% | [13] 95.5% | [14] 89.5% | [15] 106% | [16] 92.7% | [17] 101% | [18] 96.8% | [19] 98.9% | [20] 101%

O=C(Nn1c(NCC(=O)N2c3ccccc3Sc3ccccc32)nnc1-c1ccc(O)cc1)c1ccccc1
inactive: [1] 94.4% | [2] 104% | [3] 104% | [4] 99.5% | [5] 105% | [6] 91.2% | [7] 93.1% | [8] 106% | [9] 92.4% | [10] 112% | [11] 113% | [12] 118% | [13] 95.5% | [14] 95.3% | [15] 122% | [16] 105% | [17] 105% | [18] 105% | [19] 104% | [20] 92.8%

O=c1ccc(N=Nc2ccc([N+](=O)[O-])cc2)ccc1O
active: [1] 2.17%
inactive: [2] 16.6% | [3] 17.6% | [4] 33% | [5] 17.8% | [6] 47.5% | [7] 14% | [8] 31.5% | [9] 42.3% | [10] 16.7% | [11] 38.4% | [12] 13.7% | [13] 22.9% | [14] 13.9% | [15] 46% | [16] 23.2% | [17] 12.6% | [18] 16.7% | [19] 21.9% | [20] 44.6%

CC(=O)N1N=C(c2ccc(Nc3nc(Nc4ccc(F)cc4)nc(Nc4ccc(Cl)cc4)n3)cc2)CC1c1ccc(Cl)cc1 (stereo not given)
inactive: [1] 84.6% | [2] 83.8% | [3] 85.3% | [4] 84.1% | [5] 107% | [6] 64.1% | [7] 73.2% | [8] 92.5% | [9] 98.2% | [10] 94.3% | [11] 111% | [12] 88.1% | [13] 110% | [14] 76.2% | [15] 88.8% | [16] 124% | [17] 123% | [18] 109% | [19] 104% | [20] 108%

COc1cc(C(=O)c2cnc(-c3c[nH]c4cccc(C)c34)[nH]2)cc(OC)c1OC
inactive: [1] 24% | [2] 57% | [3] 40.3% | [4] 36.2% | [8] 20.4% | [9] 10.4% | [13] 53.8% | [15] 75.2% | [16] 18.9% | [19] 83.9%
active: [5] 3.6% | [6] 5.73% | [7] -4.91% | [10] -29.3% | [11] -6.2% | [12] 8.72% | [14] -3.1% | [17] 7.59% | [18] 0.434% | [20] -2.55%

COc1ccc2c(c1OC)C(=O)O[C@H]2[C@H]1c2c(cc3c(c2OC)OCO3)CCN1C
inactive: [1] 92.5% | [2] 99.6% | [3] 104% | [4] 98.1% | [5] 105% | [6] 97% | [7] 92% | [8] 101% | [9] 99.5% | [10] 104% | [11] 117% | [12] 66.4% | [13] 92.2% | [14] 104% | [15] 108% | [16] 110% | [17] 94.1% | [18] 98.9% | [19] 95.2% | [20] 94.8%

COc1cc(-c2nc3sccn3c2-c2ccnc(NCCCNS(=O)(=O)c3ccc(F)cc3)n2)ccc1F
inactive: [1] 52.6% | [2] 52.1% | [3] 102% | [4] 90.2% | [5] 79.5% | [6] 79.4% | [7] 47.7% | [8] 83.2% | [9] 96.7% | [10] 56.9% | [11] 76.1% | [12] 38.2% | [13] 75.1% | [14] 86.1% | [15] 71.6% | [16] 74.2% | [17] 57.1% | [18] 95.6% | [19] 77.8% | [20] 53.6%

CCc1ccc(Oc2c(-c3ccc(OCc4ccc(Cl)cc4)cc3O)nn(C)c2C(F)(F)F)cc1
active: [1] -14.2% | [2] 6.86% | [4] -35.2% | [5] -20% | [6] -25.3% | [7] -33.5% | [8] 3.73% | [9] -37% | [10] -75.2% | [12] 2.43% | [13] -27.6% | [14] -55.7% | [15] -43.3% | [17] -11.1% | [18] 2.68% | [19] -18.3% | [20] 1%
inactive: [3] 13.6% | [11] 15% | [16] 12.6%

O=C(/C=C/c1sc(Cl)nc1Cl)c1ccc(Br)cc1
active: [12] 9.52%
inactive: [1] 85.8% | [2] 81.6% | [3] 100% | [4] 97.3% | [5] 103% | [6] 90.2% | [7] 86.6% | [8] 96.1% | [9] 92.2% | [10] 78.8% | [11] 98.6% | [13] 83.6% | [14] 90.4% | [15] 85.5% | [16] 94.1% | [17] 95.9% | [18] 71.1% | [19] 98.3% | [20] 67.8%

Cc1ccc(-c2nc(N3CCN(CC(=O)Nc4ccc(Cl)cc4)CC3)c3ccccc3n2)cc1
inactive: [1] 94% | [2] 92.9% | [3] 91.1% | [4] 103% | [5] 98.4% | [6] 114% | [7] 83.6% | [8] 77.4% | [9] 92.1% | [10] 102% | [11] 88.7% | [12] 72.9% | [13] 101% | [14] 80.1% | [15] 74.9% | [16] 83.9% | [17] 95.6% | [18] 99.6% | [19] 104% | [20] 99.1%

C=C1CC[C@@]2(C#N)[C@H]3[C@H](CC[C@@H]2C)[C@@H](C)C[C@@H](CC(C)(C)C#N)[C@H]13
inactive: [1] 44.1% | [2] 62.7% | [3] 90.2% | [4] 41.9% | [5] 22.8% | [7] 47.7% | [8] 42.9% | [9] 43% | [10] 35.5% | [11] 45.4% | [13] 103% | [14] 61.3% | [15] 86.2% | [16] 47% | [17] 14.4% | [18] 43.9% | [19] 71.9% | [20] 20.9%
active: [6] -16.9% | [12] 9.97%

COc1cc(/C=C/c2c(C(C)=O)c(C)nc3ccccc23)cc(OC)c1OC
active: [18] 7.46%
inactive: [1] 52.8% | [2] 52.4% | [3] 51.3% | [4] 42.4% | [5] 15% | [6] 47.8% | [7] 24.6% | [8] 53.4% | [9] 42.4% | [10] 19% | [11] 42.1% | [12] 13.8% | [13] 52.5% | [14] 43.1% | [15] 10.8% | [16] 49.3% | [17] 20.1% | [19] 59.6% | [20] 25.9%

Source: PubChem BioAssay (NCI)
